# Assay results from ChEMBL document CHEMBL3433997, “St. Jude Leishmania screening dataset” (2016).
# Target: Glucose transporter (Leishmania mexicana) (UniProt O61059)
# Test: ST_JUDE_LEISH: Cytotoxicity at 2uM final concentration against transgenic Leishmania Mexicana promastigotes LmGT2 that are glucose transport deficient and complemented with the L. Mexicana glucose transporter 2. Activity is measured by DNA content using SYBR green in vitro
# Format: functional
row,Compound,inhibition
1,CN1CCN(c2ccnc3ccc(NC(=O)Cc4ccc(-c5ccncc5)c5ccccc45)cc23)CC1,-0.2%
2,O=C(Nc1ccc(OC2CCN(Cc3ccccc3)CC2)c(Cl)c1)c1ccc(F)cc1,1.68%
3,CC(=O)Nc1ccc(C(=O)Nc2cccc(-c3ccc(-c4nc5cc(F)ccc5[nH]4)s3)c2)cn1,2.75%
4,Cc1cc(C2CCN(CCCCNC(=O)c3ccc(NC(=O)c4ccc(Cl)cc4)cc3)CC2)c(C)cc1OCCN(C)C,9.76%
5,CN1CCC(NCc2ccc(-c3ccc(C(F)(F)F)cc3)cc2)CC1,0.62%
6,CC(=O)Nc1nc(C(=O)Nc2ccc(-c3ccc(-c4nc5ccccc5[nH]4)cc3)cc2)cs1,3.01%
7,CCCCn1c(Sc2ccc(C#N)c([N+](=O)[O-])c2)nnc1-c1cc(OC)cc(OC)c1,0.45%
8,COc1cc(C)ccc1S(=O)(=O)N1CCCCC(c2ccc(C(F)(F)F)cc2)=N1,10.3%
9,Cc1ccc(NC(=O)c2ccc(CN3CCCN(Cc4cccc(Cl)c4)CC3)cc2)cc1C,2.64%
10,CCC1CN(S(=O)(=O)c2ccc3c(c2)NC(=O)CC(=O)N3)c2cc(Cl)ccc2O1 (stereo not given),3.29%
11,CCCCCC(=O)N1CCOC(CCN2CCc3c(c4ccccc4n3C)C2)(c2ccc(Cl)c(Cl)c2)C1 (stereo not given),9.52%
12,Cc1nc(C)c(-c2ccc(Oc3ccc(Cl)cc3)c(Cl)c2)c(O)c1Br,1.91%
13,O=C(Nc1ccc2c(c1)CNCC2)c1ccc(-c2ccc(Cl)cc2)cc1,84%
14,Cc1ccccc1Oc1ccc(Nc2ccnc(Nc3cccc(C(N)=O)c3)n2)cc1C(F)(F)F,1.52%
15,Cc1cc(C)cc(OCC(O)CN(Cc2cc(Cl)cc(Cl)c2)C(=O)Nc2ccc(Cl)cc2)c1 (stereo not given),-0.48%
16,Clc1nc(Cl)c2c(ccn2Cc2ccccc2)n1,2.54%
17,Cn1c(Sc2ncnc3sccc23)nc2ccccc21,2.32%
18,COc1ccc2ncc(F)c(CCN3CC(O)C(CNCc4ccc(F)cc4)C3)c2n1 (stereo not given),2.68%
19,COc1ccc2c(c1)CC1CN(CCCCNC(=O)c3ccc(NC(=O)c4cc(Cl)cc(Cl)c4)cc3)CCN1C2 (stereo not given),3.79%
20,Clc1cccc(Nc2ccc3c(N4CCCCC4)ncnc3n2)c1,4.28%

row,Compound,inhibition
1,Fc1cccc(COc2ccc(-n3ccc4c(NCCCn5ccnc5)ncnc43)cc2Cl)n1,1.59%
2,COc1ccc2ccc(F)c(CC(=O)N3CCOC(CNCc4cccc(-c5ccsc5)n4)C3)c2n1 (stereo not given),4.23%
3,COc1cc(Cl)c(C)cc1N(Cc1ccccc1-c1ccccc1)S(=O)(=O)c1ccc(C(F)(F)F)cc1,0.43%
4,N=C(N)NN=Cc1c2ccccc2c(Cl)c2ccc(Cl)cc12,104%
5,CCC(=O)c1ccc(-c2ccc(=O)n(CC(=O)N(CCN(CC)CC)Cc3ccc(-c4ccc(C(F)(F)F)cc4)cc3)n2)cc1,-1.47%
6,CCS(=O)(=O)N1CCN(c2nc(-c3ccccc3)nc(COC)c2Cc2ccccc2F)CC1,4.99%
7,COc1ccc2nccc([C@@H](O)CN3CCC(NC(=O)c4nc(Cl)c(Cl)c(N)c4Cl)CC3)c2c1,1.55%
8,CCCCCCCc1ccc(-c2c(C)[nH]c(C)c(Cl)c2=O)cn1,0.07%
9,CCCC(CNCc1cccc(OC(F)(F)F)c1)CNc1cc(=O)c2ccccc2[nH]1 (stereo not given),2.94%
10,Cc1cc2c(/C=C/C(=O)NC3CCC(CCN4CCc5ccc(C#N)cc5CC4)CC3)cccc2[nH]1 (stereo not given),3.25%
11,CC(C)(C)C1CCC(C(=O)c2ccc3ccccc3c2O)CC1 (stereo not given),0.57%
12,COc1cc(NC(=O)/C=C/c2cc(F)cc(F)c2F)cc(OCCN2CCC(O)(c3ccccc3)CC2)c1,2.47%
13,CN(C)c1nc2cc(-n3cnc4cc(-c5ccc(Cl)cc5)sc4c3=O)ccc2n1CCCN1CCCCC1,5.06%
14,Cc1ccc(-c2nc3cc(NC(=O)c4ccc([N+](=O)[O-])o4)ccc3o2)cc1Cl,68.1%
15,Cc1cc(NC(=O)NCCN2CCC(NS(=O)(=O)c3ccc(Br)cc3)C2)c2ccccc2n1 (stereo not given),3.49%
16,Oc1ccc2nc(NCCCc3ccccc3)nc(NCCc3ccccc3)c2c1,-0.15%
17,CCC(C)NCC(O)(c1ccc(Cl)cc1)c1ccc(Cl)cc1 (stereo not given),-0.2%
18,Oc1ccc(CCNc2nc(NCCCOc3ccccc3-c3cccc(C(F)(F)F)c3)nc(N3CCNCC3)n2)cc1,5.07%
19,COc1ccc(-c2ccc(NC(=O)c3ccc(Cl)cc3)cc2)cc1CN1CCC(O)CC1,2.54%
20,COc1ccc2nccc([C@@H](O)CN3CCC(NCc4ccc5c(n4)NCCC5)CC3)c2c1,6.5%
